Laboratory results published in PubChem BioAssay (NCATS).
Inconclusive results are not listed. Where a call stands in place of a potency, no number is given. Active and inactive are the calls of the source. Calls follow the shape of the dose curve; as a rule, active = well fitted curve in the direction sought with a large enough effect; inconclusive = small, poorly fitted or top-dose-only effect, or another doubt; inactive = no such curve, though single readings can be large; an effect the other way counts as inactive or inconclusive.

Assays:
[1] = Quantitative High-Throughput drug screen in 47 multiple myeloma cell lines against the NCATS MIPE library collection: KMM1_JCRB cell viability assay (AID 1918960); also: nearly all actives have a fitted effect of over 30% in size; also: potency is read from the fitted curve at half-maximal effect
Procedure, shortened: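 Myeloma cells at 500 per well in 1536-well format treated with MIPE 4.0 library by pin transfer for 48 h at 37C, 5% CO2. Viability from ATP luminescence (CellTiter-Glo), normalized to DMSO (100%) and media-only (0%) wells.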

[2] = Quantitative High-Throughput drug screen in 47 multiple myeloma cell lines against the NCATS MIPE library collection: JIM3_ECACC cell viability assay (AID 1918963; also: nearly all actives have a fitted effect of over 35% in size; also: potency is read from the fitted curve at half-maximal effect)
Procedure, shortened: (§1)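 Luminescent ATP measurement with CellTiter-Glo gives viability, scaled between DMSO-only wells (100%) and media-only wells (0%). Cells, 500 per well, faced library compounds for 48 hours at 37C.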

[3] = Quantitative High-Throughput drug screen in 47 multiple myeloma cell lines against the NCATS MIPE library collection: INA6_PLB cell viability assay (AID 1918965; also: nearly all actives have a fitted effect of over 55% in size; also: potency is read from the fitted curve at half-maximal effect)
Procedure, shortened: (§2)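 Steps: seed 500 cells per well; pin-transfer MIPE 4.0 library; incubate 48 h at 37C, 5% CO2, humidified; add CellTiter-Glo, 5 min room temperature; read luminescence.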

[4] = Quantitative High-Throughput drug screen in 47 multiple myeloma cell lines against the NCATS MIPE library collection: JJN3_DSMZ cell viability assay (AID 1918966; also: nearly all actives have a fitted effect of over 50% in size; also: potency is read from the fitted curve at half-maximal effect)
Procedure, shortened: (§3)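 CellTiter-Glo ATP luminescence gave viability after 48 h compound treatment at 37C of 500 multiple myeloma cells per well. Normalisation used DMSO-only wells as 100% and media-only wells as 0% viability; primary qHTS of approved and investigational drugs.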

[5] = Quantitative High-Throughput drug screen in 47 multiple myeloma cell lines against the NCATS MIPE library collection: H1112_PLB cell viability assay (AID 1918967; also: nearly all actives have a fitted effect of over 30% in size; also: potency is read from the fitted curve at half-maximal effect)
Procedure, shortened: as §3

[6] = Quantitative High-Throughput drug screen in 47 multiple myeloma cell lines against the NCATS MIPE library collection: Karpas25_ECACC cell viability assay (AID 1918968; also: nearly all actives have a fitted effect of over 35% in size; also: potency is read from the fitted curve at half-maximal effect)
Procedure, shortened: as §3

[7] = Quantitative High-Throughput drug screen in 47 multiple myeloma cell lines against the NCATS MIPE library collection: KMS27_JCRB cell viability assay (AID 1918970); also: nearly all actives have a fitted effect of over 30% in size; also: potency is read from the fitted curve at half-maximal effect
Procedure, shortened: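 Myeloma cells (500 per well) were exposed to MIPE 4.0 compounds for 48 h at 37 °C, 5% CO2; viability was read as ATP luminescence with CellTiter-Glo, normalized to DMSO-only (100%) and media-only (0%) wells.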

[8] = Quantitative High-Throughput drug screen in 47 multiple myeloma cell lines against the NCATS MIPE library collection: JIM1_ECACC cell viability assay (AID 1918964; also: potency is read from the fitted curve at half-maximal effect)
Procedure, shortened: as §3

[9] = Quantitative High-Throughput drug screen in 47 multiple myeloma cell lines against the NCATS MIPE library collection: Karpas417_ECACC cell viability assay (AID 1918961); details: Karpas417 myeloma viability, CellTiter-Glo ATP luminescence, 48 h; viability (% of DMSO): at 45.8 µM (top of the series); also: potency is read from the fitted curve at half-maximal effect
Procedure, shortened: as §2

[10] = Quantitative High-Throughput drug screen in 47 multiple myeloma cell lines against the NCATS MIPE library collection: KHM11_PLB cell viability assay (AID 1918962); also: nearly all actives have a fitted effect of over 35% in size
Procedure, shortened: as §1

Row | SMILES | Potency [1] | Potency [2] | Potency [3] | Potency [4] | Potency [5] | Potency [6] | Potency [7] | Potency [8] | Potency [9] | Potency [10]
1 | Nc1nc(F)nc2c1ncn2[C@@H]1O[C@H](COP(=O)(O)O)[C@@H](O)[C@H]1O | inactive | inactive | inactive | inactive | inactive | 13.2 µM (active) | inactive |  |  | 
2 | CC(C)(Cc1ccc2ccccc2c1)NC[C@@H](O)COc1cccc(Cl)c1C#N | inactive | inactive | inactive | 5.9 µM (active) | inactive | inactive | inactive |  |  | 
3 | COc1ccc(-c2nc(N3CCOCC3)c3sc(CN(C)c4ncc(C(=O)NO)cn4)cc3n2)cn1 | 0.001 µM (active) |  | inactive | 0.0019 µM (active) |  |  | 0.001 µM (active) | 0.001 µM (active) |  | 
4 | CCOC(CN1C(=O)[C@](CC(=O)Nc2ccc(C)cc2)(NC(=O)Nc2ccc(C)cc2)c2ccccc21)OCC |  |  | 23.5 µM (active) |  | inactive |  |  |  | 16.6 µM (active) | 
5 | CC(C(=O)O)c1ccc(-c2ccccc2)c(F)c1 (stereo unspecified) | inactive |  | 18.7 µM (active) | inactive | 18.7 µM (active) | 20.9 µM (active) |  | inactive |  | 
6 | O=C(O)C=Cc1ccc(O)c(O)c1 |  | inactive |  | 10.5 µM (active) | inactive |  | 16.6 µM (active) |  | 14.8 µM (active) | inactive
7 | Cc1cccc(Nc2nc(-c3ccncc3)cs2)c1 | 23.5 µM (active) | 20.9 µM (active) | 18.7 µM (active) |  |  |  | 18.7 µM (active) |  |  | 
8 | Nc1ncnc2c1ncn2[C@@H]1O[C@@H](CO)[C@H](O)[C@H]1O |  | inactive | inactive |  | inactive |  | inactive | inactive | inactive | 
9 | CS(=O)c1ccc(-c2nc(-c3ccc(F)cc3)c(-c3ccncc3)[nH]2)cc1 (stereo unspecified) | 34 µM (active) |  | 3.4 µM (active) | 2.15 µM (active) | 48.1 µM (active) | 8.55 µM (active) | 21.5 µM (active) | 34 µM (active) |  | 
